Source: PubChem
Cycloheximide cs: counter-screen for Shiga toxin inhibitors: cycloheximide protein synthesis inhibition | cell reporter, cycloheximide protein synthesis inhibition counterscreen | max response, % | 12% of 300,000 active; in the data active = max response mostly above about 13%, no sharp cut-off; inactive = mostly below about 14%; note: read at 38.3 µM for the half of the compounds with a filed dose; 0% is about no effect
AmpC detergent: AmpC beta-lactamase inhibition with detergent present; AmpC hydrolysis of nitrocefin, absorbance 480 nm, 0.01% Triton; 0.041% of 370,000 active; P00811; Potency, µM (series often up to 114 µM), without a hit: top-dose activity change, negative = inhibition, most hits filed as inhibitors;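 note: potency is the fitted concentration of half-maximal effect; 0% = no-compound wells and -100% = no-enzyme wells; nearly all actives have a fitted effect of over 25% in size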
Target sequence (P00811 whole entry, looked up): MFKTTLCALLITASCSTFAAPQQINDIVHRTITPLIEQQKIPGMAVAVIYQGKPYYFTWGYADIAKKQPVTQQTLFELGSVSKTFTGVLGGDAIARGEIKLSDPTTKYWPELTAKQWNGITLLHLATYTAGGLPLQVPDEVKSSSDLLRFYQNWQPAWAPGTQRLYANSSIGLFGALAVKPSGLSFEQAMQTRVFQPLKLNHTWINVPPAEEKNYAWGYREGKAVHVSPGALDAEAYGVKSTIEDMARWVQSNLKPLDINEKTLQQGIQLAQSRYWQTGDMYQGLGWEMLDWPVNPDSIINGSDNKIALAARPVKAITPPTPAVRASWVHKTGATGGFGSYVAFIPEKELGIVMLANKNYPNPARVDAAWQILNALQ
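20 mM phosphate pH 7.0 + 0.01% (detergent screen) or 0.0001% Triton X-100; 5.3 nM AmpC reagent; cpd preinc 15 min RT; nitrocefin (800 uM stock) to start; A480 q20 s × 4 min; Activity was normalised to no-enzyme and no-compound control wells.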
Shiga toxin inh: Shiga toxin inhibition. Vero cells, Shiga toxin protein synthesis inhibition reporter. inhibition, % at 38.7 µM. 9.2% of 290,000 active. AID 2315; in the data active = inhibition mostly above about 28%, no sharp cut-off; inactive = mostly below about 43%; note: 0% is about no effect
AmpC no deterg: blocks E. coli AmpC beta-lactamase in detergent-free assay | P00811 | AmpC nitrocefin hydrolysis, absorbance 480 nm, 0.0001% Triton | Potency, µM (series often up to 57.1 µM), inactives show top-dose activity change, negative = inhibition, hits mostly inhibitors | 0.52% of 330,000 active | AID 485341;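 note: potency is the fitted concentration of half-maximal effect; plate controls were no compound for no effect and no enzyme for full effect; nearly all actives have a fitted effect of over 20% in size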
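AmpC (5.3 nM in the dispensed reagent) in 20 mM phosphate pH 7.0 with 0.01% (detergent screen) or 0.0001% Triton X-100 was preincubated with compounds for 15 min at room temperature. Nitrocefin was then added from an 800 uM solution, and hydrolysis was followed at 480 nm.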
NS1 function inh: influenza NS1 inhibition; Potency, µM (series often up to 46.1 µM), for inactives: at the top dose activity, positive = more growth; 0.4% of 270,000 active; AID 2326; calls by dose curve; note: potency is the fitted concentration of half-maximal effect; actives are rising curves; nearly all actives have a fitted effect of over 50% in size
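Growth recovery, yeast-based: influenza A NS1 expressed in S. cerevisiae causes slow growth, and suppressors are detected by OD600. The parent strain without NS1 is used as positive control.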
Active calls of the source: *. Many of the other results were omitted from the sample, so hits are more common in it than they were. Unless noted, calls come from the whole dose curve; as a rule, active = well fitted curve in the direction sought with a large enough effect; inconclusive = small, poorly fitted or top-dose-only effect, or another doubt; inactive = no such curve, though single readings can be large; an effect the other way counts as inactive or inconclusive.

For C/C(=N\NC(=O)c1ccccc1O)c1c(O)n(Cc2ccccc2)c(=O)[nH]c1=O the results were Cycloheximide cs 25.1*, AmpC detergent -12.5%, Shiga toxin inh 51.0, AmpC no deterg inconclusive and NS1 function inh 4.2%.
O=C(Nc1ccc(Cl)cc1)/C(=C/c1cccc(O)c1)c1nc2ccccc2s1 was read as Cycloheximide cs 94.7*, AmpC detergent -1.3%, Shiga toxin inh 154.0*, AmpC no deterg -52.0% and NS1 function inh 7.7%.
CCN(CCn1cccn1)C(=O)c1cc(COc2cc(C)ccc2C)on1 was read as Cycloheximide cs 61.5*, AmpC detergent 0.7%, Shiga toxin inh 167.8*, AmpC no deterg 101.9% and NS1 function inh -20.2%.
`CC(=O)N/N=C(\C)c1cccc(NC(=O)c2cccs2)c1` gave Cycloheximide cs 1.4, AmpC detergent -5.2%, Shiga toxin inh -1.7, AmpC no deterg -32.9% and NS1 function inh -3.2%.
Screening CC(C)(C)c1ccc(C(=O)Nc2ccc(-c3nc4ccccc4o3)c(O)c2)cc1 returned AmpC detergent 0.6%.
Screening CN(C)c1c2ccccc2nc2c(F)c(F)c(F)c(F)c12 returned Cycloheximide cs 33.4*, AmpC detergent inconclusive, Shiga toxin inh 57.0 and AmpC no deterg -20.0%.
Screening CC(C)c1ccc(NC(=O)Cc2cn(C)c3ccccc23)cc1 returned Cycloheximide cs 13.8*, AmpC detergent 8.4%, Shiga toxin inh 21.1 and AmpC no deterg -33.9%.
For CN(C)c1ccc(/C=N/NC(=O)CNC(=O)/C=C/c2ccccc2)cc1 the results were Cycloheximide cs 29.7*, AmpC detergent 7.5%, Shiga toxin inh 29.7*, AmpC no deterg -21.2% and NS1 function inh 1.6%.
Cc1nc(CCNS(=O)(=O)c2cccs2)cs1 was read as Cycloheximide cs 5.0, AmpC detergent -3.8%, Shiga toxin inh -3.6, AmpC no deterg -13.7% and NS1 function inh -3.3%.
`O=c1[nH]cnc2scc(-c3ccc(Br)cc3)c12` gave Cycloheximide cs 10.5, AmpC detergent 4.6%, Shiga toxin inh 25.3 and AmpC no deterg -24.9%.
`Cc1ccc(/C=C/C(=O)c2ccc(C)cc2)cc1` gave Cycloheximide cs 68.1*, AmpC detergent -1.3%, Shiga toxin inh 83.3*, AmpC no deterg -23.4% and NS1 function inh -16.1%.
CC(C)Oc1ccc(C(=O)NCc2cccs2)cc1 was read as Cycloheximide cs 50.1*, AmpC detergent 3.7%, Shiga toxin inh 36.2*, AmpC no deterg -18.1% and NS1 function inh -7.7%.
CCN(CC)CCCNC(=O)Cc1ccc(NC(=O)N2CCCCc3ccccc32)cc1 was read as AmpC detergent -0.6%.
Cc1nc2ccc(-c3ccccc3)cc2o1 was read as Cycloheximide cs 53.5*, AmpC detergent -8.9%, Shiga toxin inh 62.7, AmpC no deterg -16.0% and NS1 function inh 2.8%.
CC(C)OC(=O)c1ccc(Cn2nnc3sc4c(c3c2=O)CCCC4)cc1 was read as AmpC detergent 25.6%.
Cc1cc(NS(=O)(=O)c2ccc(Nc3nc(-c4ccc(O)cc4)cs3)cc2)no1 was read as Cycloheximide cs -1.3, AmpC detergent inconclusive, Shiga toxin inh -7.2, AmpC no deterg -22.1% and NS1 function inh inconclusive.
`CC(C)(CO)NS(=O)(=O)c1ccc2c(c1)Cc1cc(S(=O)(=O)NC(C)(C)CO)ccc1-2` gave Cycloheximide cs -1.6, AmpC detergent -12.8%, AmpC no deterg 15.6% and NS1 function inh -5.3%.
`Fc1ccc(COc2cccc3cccnc23)cc1` gave Cycloheximide cs 40.6*, AmpC detergent 1.2%, Shiga toxin inh 91.2*, AmpC no deterg -25.9% and NS1 function inh -5.2%.
CC(C)Nc1cc(C(C)(C)C)nc2c(-c3ccccc3)cnn12 was read as Cycloheximide cs 55.1*, AmpC detergent -5.0%, Shiga toxin inh 150.7*, AmpC no deterg -16.1% and NS1 function inh 1.1%.
`CC(C)CCNC(=O)Nc1cc(C(=O)NCc2cccc(F)c2)ccc1N1CCCC1` gave AmpC detergent -5.3%.
For O=C(NCc1ccco1)c1cc([N+](=O)[O-])ccc1N1CCOCC1 the results were Cycloheximide cs -2.2, AmpC detergent -0.9%, Shiga toxin inh -9.0, AmpC no deterg -20.4% and NS1 function inh 1.8%.
